Consider 16 compounds from PubChem BioAssay (NCI).

Each structure is given as a SMILES string. Compounds without any hit were thinned out: in the full panel of roughly 79,000, 15% have a hit. Active and inactive are the calls of the source. Rule as the data show it: active = growth inhibition above about 70%; inactive = the rest.

The nature of the test: NCI Yeast Anticancer Drug Screen. Data for the cln2 rad14 strain (AID 165).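 Also: 0% = growth equal to vehicle treated cultures.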 Particulars: S. cerevisiae cln2 rad14 strain, at 5.0 µM (retest, dose inferred, filed as 0.5), hits give high values. The essentials:
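Yeast strain cln2 rad14, bearing defects in cell cycle control and DNA repair, serves as the test system; values reflect growth inhibition compared with vehicle.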
Turning to `CN(C)CC(CN(C)C)C(=O)/C=C/c1ccc(Cl)cc1Cl`, the growth inhibition is 0% (inactive). As for `Cc1ccccc1NC(=O)c1c(C)oc2c1C(=O)c1ccccc1C2=O`, the growth inhibition is 1% (inactive). With `CC(C)OC(=O)NNc1c(Cl)cc(Cl)cc1Cl`, the growth inhibition is 14% (inactive). In the case of `COc1ccc2nc3cccc([N+](=O)[O-])c3c(NCCNCCO)c2c1`, the growth inhibition is 81% (active). As for `CCC(OC(C)=O)C1CC(C(C)C)CCC1C` (stereo unspecified), the growth inhibition was 9% (inactive). Under `O=S(=O)(c1cccc(C(F)(F)F)c1)N1c2ccccc2-n2cccc2C1c1cccnc1` (stereo unspecified) stands 22% (inactive); under `c1ccc(-c2cc(C3CO3)c3ccccc3n2)cc1` (stereo unspecified), -29% (inactive). The result for `COc1ccc(/C=C2\SC(=S)N(/C=C3\C(=O)N(c4ccccc4)N=C3C)C2=O)cc1OC` reads -5% (inactive); that for `CC1=CC(=C(c2ccc(N)c(C)c2)c2ccc(N)c(C)c2)C=CC1=N`, 9% (inactive); that for `CC1C(c2ccccc2)SC(=N)N1C` (stereo unspecified), 1% (inactive). Take `CC(/C=C/c1ccc([N+](=O)[O-])o1)=N/N1CC(CN2CCOCC2)OC1=O` (stereo unspecified): the growth inhibition is 6% (inactive). As to `O=C1c2cccc3cccc(c23)C(=O)N1CCNCCN1C(=O)c2cccc3cccc(c23)C1=O`, the growth inhibition is 6% (inactive).

Take `Cc1ccc([N+](=O)[O-])c2c(NCCC[N+](C)(C)[O-])c3ccccc3nc12`: the growth inhibition was 18% (inactive). For `COC(=O)C(Cc1c[nH]c2ccccc12)N1CN(C)c2ccccc2C1=O` (stereo unspecified), the growth inhibition was -4% (inactive). Consider `O=C(/N=N/C(=O)Oc1ccccc1)Oc1ccccc1`, for which the growth inhibition is 5% (inactive). For the compound `CC1(C)CC(=O)C(/C=N/c2nc(-c3ccc(Br)cc3)cs2)=C(O)C1`, the growth inhibition is 65% (inactive).
